A short description of experiment [1]: qHTS assay to identify small molecule agonists of the peroxisome proliferator-activated receptor delta (PPARd) signaling pathway - cell viability counter screen (AID 743211). Note: nearly all actives have a fitted effect of over 55% in size. In a few lines: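 PPARd-bla HEK293H cells (UAS-beta-lactamase reporter) were treated with compounds for 17 h at 37 C. Viability was then read in the same wells by CellTiter-Glo luminescence after 30 min at room temperature.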
A general note: qHTS replaces the single test concentration by a dilution series.

The nature of experiment [2]: qHTS assay to identify small molecule antagonists of the peroxisome proliferator-activated receptor delta (PPARd) signaling pathway - cell viability counter screen (AID 743213). Note: nearly all actives have a fitted effect of over 50% in size. In a few lines:
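HEK293H cells with the PPARd UAS-bla reporter, co-treated 17 h at 37 C with compounds and L165041 (300 nM final), were lysed with CellTiter-Glo. Luminescence indicated viable cell content.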

The nature of experiment [3]: qHTS assay to identify small molecule agonists of the farnesoid-X-receptor (FXR) signaling pathway - cell viability counter screen (AID 743218). Note: nearly all actives have a fitted effect of over 45% in size. The gist of the method: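 Viability counter screen in the same wells: CellTiter-Glo luminescence, 30 min room-temperature incubation, measured after the beta-lactamase read. Cells were GeneBLAzer FXR-UAS-bla HEK 293T, compound-treated 16 h at 37C.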

Experiment [4] addresses Vitamin D3 receptor (Homo sapiens) (UniProt P11473). The experiment in a line: qHTS assay to identify small molecule agonists of the vitamin D receptor (VDR) signaling pathway (AID 743222; calls by dose curve). The gist of the method: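 Agonist mode, beta-lactamase reporter: fluorescence from LiveBLAzer B/G FRET substrate (2 h, room temperature) read after 16 h compound treatment at 37 C of VDR-bla cells, which were pre-incubated 4 h after seeding.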

The target is the same in experiment [5]. Nature of the experiment: qHTS assay to identify small molecule antagonists of the vitamin D receptor (VDR) signaling pathway (AID 743223; active = well fitted inhibition curve with a large enough effect in the signal ratio in the repeat runs, not every such curve was filed as active; the % refers to the signal ratio). In a few lines: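 VDR-bla cells were plated, incubated 4 h at 37C, then given compound and 1alpha,25-dihydroxyvitamin D3 (3 nM final). After 16 h at 37C, LiveBLAzer B/G FRET substrate was added for 2 h at room temperature and fluorescence read.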

Experiment [6] deals with Peroxisome proliferator-activated receptor delta (Homo sapiens) (UniProt Q03181). The experiment in a line: qHTS assay to identify small molecule agonists of the peroxisome proliferator-activated receptor delta (PPARd) signaling pathway (AID 743212; calls by dose curve). In a few lines: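 Beta-lactamase reporter read by fluorescence (LiveBLAzer B/G FRET, 2 h, room temperature). Test agents, in DMSO, incubated at 37 C with PPARd-bla HEK293H cells.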

The target is the same in experiment [7]. The experiment in a line: qHTS assay to identify small molecule antagonists of the peroxisome proliferator-activated receptor delta (PPARd) signaling pathway (AID 743215; active = well fitted inhibition curve with a large enough effect in the signal ratio in the repeat runs, not every such curve was filed as active; the % refers to the signal ratio;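 note: cells stimulated with agonist L165041 at 300 nM final during compound exposure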; note: potency is the fitted concentration of half-maximal effect). The gist of the method: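 Agonist L165041 (300 nM final) added with compound to PPARd-bla HEK293H UAS-bla reporter cells; 17 h incubation at 37 C. Read-out: LiveBLAzer FRET substrate, 2 h at room temperature, fluorescence intensity.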

For experiment [8], the target named is Bile acid receptor (Homo sapiens) (UniProt Q96RI1). The experiment in a line: qHTS assay to identify small molecule antagonists of the farnesoid-X-receptor (FXR) signaling pathway (AID 743217; active = well fitted inhibition curve with a large enough effect in the signal ratio in the repeat runs, not every such curve was filed as active; the % refers to the signal ratio). In a few lines: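 Antagonist mode: chenodeoxycholic acid at 50 uM final stimulates a UAS-driven beta-lactamase reporter in HEK 293T FXR-bla cells during 16 h, 37C compound exposure. Read-out is FRET substrate fluorescence after 2 h at room temperature.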

For experiment [9] the target is unchanged. The experiment in a line: qHTS assay to identify small molecule agonists of the farnesoid-X-receptor (FXR) signaling pathway (AID 743220; active = well fitted activation curve with a large enough effect in the signal ratio in the repeat runs, not every such curve was filed as active; the % refers to the signal ratio). The gist of the method: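 FXR-UAS-bla HEK 293T cells carrying a UAS-driven beta-lactamase reporter were plated for 5 h at 37C/5% CO2, then exposed to DMSO-dissolved Tox21 10K compounds for 16 h at 37C. A LiveBLAzer B/G FRET substrate was loaded for 2 h at room temperature before fluorescence reading.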

Experiment [10] is described as follows: qHTS assay to identify small molecule antagonists of the farnesoid-X-receptor (FXR) signaling pathway - cell viability counter screen (AID 743221; active = well fitted cell-killing curve with a large enough effect in the repeat runs, not every such curve was filed as active; note: nearly all actives have a fitted effect of over 50% in size). In a few lines:
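FXR-UAS-bla HEK 293T cells were treated with test compounds plus chenodeoxycholic acid (50 uM final) for 16 h at 37 C. Cell viability in the same wells was then read as CellTiter-Glo luminescence after 30 min at room temperature.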

Molecules are shown by their SMILES. Records with an inconclusive call do not appear. The source holds several records for some structures; these can differ, active in one and inactive in another. Activity calls are given as the source filed them. Unless noted, calls come from the whole dose curve; as a rule, active = well fitted curve in the direction sought with a large enough effect in the repeat runs; inconclusive = weak or mixed curves; inactive = no such curve, though single readings can be large; an effect the other way counts as inactive or inconclusive.

Bile acid receptor (Homo sapiens), sequence (Q96RI1 whole entry, looked up): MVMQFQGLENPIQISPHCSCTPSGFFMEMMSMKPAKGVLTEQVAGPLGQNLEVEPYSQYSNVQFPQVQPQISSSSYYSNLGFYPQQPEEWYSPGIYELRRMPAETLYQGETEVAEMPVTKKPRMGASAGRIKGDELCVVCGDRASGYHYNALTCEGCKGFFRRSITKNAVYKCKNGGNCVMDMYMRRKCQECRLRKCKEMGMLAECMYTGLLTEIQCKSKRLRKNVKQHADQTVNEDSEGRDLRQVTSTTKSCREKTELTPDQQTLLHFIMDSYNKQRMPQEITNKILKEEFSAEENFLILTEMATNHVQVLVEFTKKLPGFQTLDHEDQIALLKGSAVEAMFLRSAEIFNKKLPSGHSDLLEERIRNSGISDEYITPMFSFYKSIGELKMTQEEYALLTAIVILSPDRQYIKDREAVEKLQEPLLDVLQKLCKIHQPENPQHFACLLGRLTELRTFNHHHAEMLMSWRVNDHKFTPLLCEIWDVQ
Vitamin D3 receptor (Homo sapiens), sequence (P11473 whole entry, looked up): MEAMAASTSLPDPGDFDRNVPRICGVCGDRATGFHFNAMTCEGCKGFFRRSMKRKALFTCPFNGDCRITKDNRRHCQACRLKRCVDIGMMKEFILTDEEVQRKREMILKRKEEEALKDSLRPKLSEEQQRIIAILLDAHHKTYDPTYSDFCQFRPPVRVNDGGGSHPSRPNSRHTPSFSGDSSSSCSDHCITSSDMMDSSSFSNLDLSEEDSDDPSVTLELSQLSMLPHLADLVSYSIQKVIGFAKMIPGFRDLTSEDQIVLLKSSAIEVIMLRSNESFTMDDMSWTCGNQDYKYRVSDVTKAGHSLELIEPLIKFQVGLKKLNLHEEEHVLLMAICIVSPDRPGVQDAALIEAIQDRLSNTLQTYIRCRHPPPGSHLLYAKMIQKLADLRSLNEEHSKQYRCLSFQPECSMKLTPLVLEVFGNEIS
Peroxisome proliferator-activated receptor delta (Homo sapiens), sequence (Q03181 whole entry, looked up): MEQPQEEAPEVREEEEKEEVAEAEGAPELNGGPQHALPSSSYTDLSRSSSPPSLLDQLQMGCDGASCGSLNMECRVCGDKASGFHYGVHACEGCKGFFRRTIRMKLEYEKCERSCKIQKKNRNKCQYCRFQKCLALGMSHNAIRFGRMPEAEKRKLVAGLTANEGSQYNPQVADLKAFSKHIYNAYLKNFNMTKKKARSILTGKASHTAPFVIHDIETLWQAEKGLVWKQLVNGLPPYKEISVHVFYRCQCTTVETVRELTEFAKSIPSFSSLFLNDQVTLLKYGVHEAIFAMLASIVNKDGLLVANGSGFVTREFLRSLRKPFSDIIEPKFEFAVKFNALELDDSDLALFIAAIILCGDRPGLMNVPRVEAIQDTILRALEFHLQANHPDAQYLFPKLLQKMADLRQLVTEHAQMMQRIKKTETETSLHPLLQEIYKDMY

With `CCCCCOC(=O)c1ccccc1C(=O)OCCCCC`, the call in experiment [1], in experiment [2], in experiment [3], in [4] and in [5] was inactive.

On to `O=Cc1cccc(Oc2ccccc2)c1`, for which the molecule was classed as inactive in experiment [1], in [6], in experiment [2], in experiment [3], in experiment [4] and in [5]. Further, in experiment [7], the Potency result was “inactive”.

In the case of `CC(C)N1C(=O)c2ccccc2NS1(=O)=O`, the result in experiment [1], in [6], in experiment [2], in experiment [3] and in experiment [4] was inactive. For the same molecule, the Potency entry in [7] is “inactive”.

Turning to `O=[N+]([O-])c1ccc(Oc2ccc(Cl)cc2Cl)cc1`, the molecule was called inactive in [1], in experiment [6], in experiment [2], in experiment [4] and in experiment [5]. For the same molecule, the Potency result in [7] is “inactive”.

With `CC1OC(C)OC(C)O1` (stereo unspecified), the molecule was classed as inactive in experiment [6], in [2], in experiment [8], in experiment [3], in [9] and in experiment [10]. Further, the Potency entry in [7] is “inactive”.

`Oc1ccccc1Cl`: the molecule was called inactive in experiment [1], in experiment [6], in experiment [2], in [3], in experiment [10] and in experiment [4]. For the same molecule, in experiment [5], the call was inactive. Besides, the Potency result in [7] is “inactive”.

Turning to `O=C(O)c1ccccn1`, the molecule was called inactive in experiment [1], in [2] and in experiment [3].

As for `CCN(CC)c1ccccc1`, the outcome in experiment [1], in experiment [2], in [8], in [3], in [9] and in [10] was inactive. For the same molecule, the result in experiment [4] and in [5] was inactive.

On to `c1ccc(OP(Oc2ccccc2)Oc2ccccc2)cc1`, for which the outcome in [1], in experiment [2], in experiment [3], in [10], in experiment [4] and in experiment [5] was inactive.

As to `CN1C(=O)CN=C(c2ccccc2)c2cc(Cl)ccc21`, the molecule was called inactive in experiment [1], in experiment [2], in experiment [8], in experiment [3], in experiment [9] and in experiment [10]. Besides, the outcome in experiment [4] and in experiment [5] was inactive.

In the case of `CCOP(=S)(OCC)Oc1cnc2ccccc2n1`, the molecule was classed as inactive in experiment [1], in experiment [6], in [8], in experiment [3], in experiment [9] and in experiment [10]. The Potency result in [7] was “inactive”.

For the molecule `O=c1n(Cl)c(=O)n(Cl)c(=O)n1Cl`, the call in experiment [1], in experiment [6], in experiment [2], in [3], in experiment [10] and in experiment [4] was inactive. Moreover, the result in experiment [5] was inactive. For the same molecule, the Potency entry in [7] is “inactive”.

For `O=NN1CCCCCCC1`, the molecule was classed as inactive in [1], in [2], in experiment [8], in experiment [3], in [9] and in [10].

Regarding `CC(C)(C)OOC(=O)c1ccccc1`, the molecule was called inactive in [1], in experiment [6], in [2], in [3], in experiment [10] and in [4]. The outcome in experiment [5] was inactive. Moreover, the Potency result in experiment [7] was “inactive”.

With `CCCN(CCC)N=O`, the result in experiment [1], in experiment [6], in experiment [2], in [3], in [10] and in [4] was inactive. In experiment [5], the outcome was inactive. Further, the Potency entry in experiment [7] was “inactive”.

Turning to `Cc1cc(-c2cc(C)c(N)c(C)c2)cc(C)c1N`, the outcome in experiment [1], in [6], in experiment [2], in experiment [3], in [4] and in [5] was inactive. Besides, the Potency entry in experiment [7] was “inactive”.

Turning to `c1ccc2c(c1)Oc1ccccc1O2`, the molecule was classed as inactive in [1], in experiment [2], in experiment [8], in experiment [3], in [9] and in experiment [4].

On to `CC(C)(C)C(O)(CCc1ccc(Cl)cc1)Cn1cncn1` (stereo unspecified), for which the result in [1], in experiment [6], in [2], in [3], in [4] and in experiment [5] was inactive. Besides, the Potency result in experiment [7] was “inactive”.

As to `CCOC(=O)c1ccccc1C(=O)OCC`, the molecule was called inactive in [1], in [6], in [2], in [3], in experiment [4] and in experiment [5]. In experiment [7], the Potency result was “inactive”.

With `CC(C)(C)OOC(C)(C)C`, the call in [6], in experiment [2], in [8], in experiment [3], in experiment [9] and in experiment [10] was inactive. Besides, in experiment [7], the Potency entry is “inactive”.

In the case of `Nc1ccccc1C(=O)O`, the molecule was classed as inactive in experiment [1], in experiment [2], in [8], in experiment [3], in experiment [9] and in [4]. The result in experiment [5] was inactive.

Turning to `CC(Oc1ccc(Cl)cc1Cl)C(=O)O` (stereo unspecified), the call in experiment [1], in [2], in [8], in experiment [3], in [9] and in [4] was inactive. Besides, the outcome in [5] was inactive.

`CCC(C)(CC)c1cc(NC(=O)c2c(OC)cccc2OC)on1`: the molecule was called inactive in [6], in experiment [2], in experiment [3], in [10], in [4] and in experiment [5]. The Potency in [7] is 55.1 µM (active) and inactive.

On to `CCCCOC(=O)c1ccccc1C(=O)OCCCC`, for which the outcome in experiment [2], in experiment [3], in experiment [10], in experiment [4] and in experiment [5] was inactive.

`O=c1ccc(=O)[nH][nH]1`: the call in experiment [2], in experiment [8], in [3], in experiment [9], in [10] and in experiment [4] was inactive. Besides, the result in experiment [5] was inactive.

For the molecule `COC(=O)NS(=O)(=O)c1ccc(N)cc1`, the molecule was called inactive in experiment [6], in [2], in experiment [3], in experiment [10], in [4] and in experiment [5]. Also, the Potency entry in experiment [7] was “inactive”.

In the case of `CC(Br)C(=O)O` (stereo unspecified), the call in experiment [6], in experiment [2], in experiment [3], in experiment [10], in [4] and in experiment [5] was inactive. Also, the Potency entry in experiment [7] was “inactive”.

In the case of `COC(=O)c1ccccc1N`, the molecule was called inactive in [6], in experiment [2], in [3], in experiment [10], in experiment [4] and in experiment [5]. Further, the Potency result in experiment [7] is “inactive”.

As for `CNC(=O)Oc1ccccc1OC(C)C`, the molecule was called inactive in experiment [6], in experiment [2], in [3], in experiment [10], in experiment [4] and in experiment [5]. The Potency result in experiment [7] is “inactive”.
